Outcome and AC50 data for eight compounds are collected here from PubChem BioAssay (EPA / NIEHS).

Records with an inconclusive call do not appear. The source made the active and inactive calls. The calls were made as follows, unless noted: active = hit-call score of the fitted dose curve at least 0.9, where 1 is the maximum; inactive = score below 0.9.

By AC50 is commonly meant the concentration giving half of the maximal activity seen.

A short description of assay [1]: CCTE_Simmons_MITO_basal_resp_rate: CCTE's HepG2 Seahorse XF Respirometric Screening Assay at Basal Respiratory State, Simmons Lab (AID 2284001). The note with it: actives raise or lower the signal. The essentials: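 HepG2 respirometry; 7-pt titration 125 nM–100 uM final; kinetic OCR at 6 min intervals for 72 min; n=3 biological, technical singles; DMSO baseline, gain or loss fit; fenpyroximate (decrease) and 2,4-DNP (increase) controls.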

A short description of assay [2]: CCTE_Simmons_MITO_max_resp_rate: CCTE's HepG2 Seahorse XF Respirometric Screening Assay at Maximal Respiratory State [uncoupled], Simmons Lab (AID 2284002). The note with it: actives raise or lower the signal. The method, boiled down:
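Read-out is oxygen consumption rate at maximal respiration, taken after FCCP uncoupling of compound-treated HepG2 cells. Seven final concentrations from 125 nM to 100 uM were tested, each in three biological replicates.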

A short description of assay [3]: CCTE_Simmons_MITO_viability: CellTiter-Glo Viability Assessment for CCTE's HepG2 Seahorse XF Respirometric Screening Assay [post-hoc], Simmons Lab (AID 2284007; active = hit-call score of the fitted dose curve at least 0.9, where 1 is the maximum;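 as to AC50: cells exposed to chemical for 90 min before the ATP read; actives lower ATP signal relative to DMSO baseline meaning reduced viability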). The method, boiled down: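 HepG2 cells exposed 90 min to 7 concentrations from 125 nM to 100 uM final, then ATP measured by luciferase luminescence. Three biological replicates per concentration; DMSO vehicle; dichlone control at 10 nM–100 uM.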

Assay [4] in a line: CCTE_Harrill_HTTr_Viability_MCF7: CCTE's 6-hour Cell Viability Assessment for the High-Throughput Transcriptomics (HTTr) Platform, in MCF-7 cells cultured in DMEM + 10% fetal bovine serum, Harrill Lab (AID 2284010). The essentials: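 MCF-7 cells in DMEM + 10% FBS, 384-well, exposed 6 h to an eight-point dilution series. Membrane integrity scored by high-content imaging of propidium iodide exclusion; bidirectional fit versus DMSO.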

A short description of assay [5]: CCTE_Simmons_MITO_inhib_resp_rate: CCTE's HepG2 Seahorse XF Respirometric Screening Assay at Inhibited Respiratory State [full ETC block], Simmons Lab (AID 2284006). The note with it: actives raise or lower the signal. The essentials: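 HepG2 oxygen consumption was measured by Seahorse XF after compound, FCCP, then rotenone/antimycin A injections. Seven concentrations from 125 nM to 100 uM (final) were tested, with 6-min kinetic reads over 72 minutes. Inhibited-state OCR was fitted bidirectionally against DMSO.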

Assay [6] has as its target Nucleoli Translocation, AR (gene 367) (UniProt P10275). The assay can be described thus: UPITT_HCI_U2OS_AR_TIF2_Nucleoli_Agonist: University of Pittsburgh U2OS Androgen Receptor-Transcriptional Intermediary Factor 2 (AR-TIF2) Agonism High Content Imaging Assay for Nucleoli Translocation (AID 2283998; active = hit-call score of the fitted dose curve at least 0.9, where 1 is the maximum). The method, boiled down: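 Readout is red (AR-RFP) fluorescence localized to nucleoli, measured by high-content imaging and analysed for increase relative to DMSO. Compound series spanned 0.195 to 50 uM final in 0.5% DMSO.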

Assay [7] deals with Ratio of Nucleoli Translocation and Cytoplasm, AR (gene 367) (UniProt P10275). The assay can be described thus: UPITT_HCI_U2OS_AR_TIF2_Nucleoli_Cytoplasm_Ratio_Antagonist: University of Pittsburgh U2OS Androgen Receptor-Transcriptional Intermediary Factor 2 (AR-TIF2) Antagonism High Content Imaging Assay for Ratio of Nucleoli Translocation and Cytoplasm (AID 2283999; active = hit-call score of the fitted dose curve at least 0.9, where 1 is the maximum;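 also: antagonists lower the DHT-driven ratio of nucleolar to cytoplasmic red signal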). The essentials:
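U2OS cells co-expressing RFP-tagged human AR and GFP-tagged TIF2, antagonist mode with DHT as baseline. Nucleolar-to-cytoplasmic red fluorescence ratio imaged by high-content microscopy; final compound 20 uM (0.2% DMSO) primary, 0.195–50 uM (0.5% DMSO) concentration-response.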

Assay [8] shares this target. Put plainly: UPITT_HCI_U2OS_AR_TIF2_Nucleoli_Cytoplasm_Ratio_Agonist: University of Pittsburgh U2OS Androgen Receptor-Transcriptional Intermediary Factor 2 (AR-TIF2) Agonism High Content Imaging Assay for Ratio of Nucleoli Translocation and Cytoplasm (AID 2284000; active = hit-call score of the fitted dose curve at least 0.9, where 1 is the maximum;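 also: hits raise the red nucleolar to cytoplasm ratio above vehicle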). The essentials: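 Read-out first: nucleolar-to-cytoplasm ratio of red (AR-RFP) signal, quantified by high-content imaging in U2OS cells co-expressing TIF2-GFP. Activity is scored as signal increase over DMSO. Single-point screening used 20 uM final (0.2% DMSO).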

Assay [9] can be described thus: CCTE_Shafer_MEA_acute_spike_number: CCTE's Neural Acute Assay for Total Number of Spikes, Shafer Lab (AID 2284008).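 As to AC50: curve fitted for decrease in spike count so AC50 reflects inhibitors.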 The essentials:
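Read-out is the total spike count over 40 min, expressed as percent change from each well's own pre-treatment baseline and fitted in the loss direction against DMSO. Rat cortical neurons were exposed at 0.03-40 uM on DIV 13 or 15.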

Assay [10] in a line: CCTE_Shafer_MEA_acute_firing_rate_mean: CCTE's Neural Acute Assay for Mean Firing Rate, Shafer Lab (AID 2284009).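 Also: analyzed for loss of signal so actives lower firing rate relative to DMSO.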 The essentials: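 Percent change in well-mean firing rate was derived from extracellular spikes detected at 8x rms noise (300-5000 Hz band-pass) before and after a 40-min compound exposure. Cultures were primary rat cortical neurons, tested at 0.03-40 uM.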
A short description of assay [11]: CCTE_Harrill_HTTr_Viability_PRF_DMEM_12hr: (Pilot) CCTE's 12-hour Cell Viability Assessment for the High-Throughput Transcriptomics (HTTr) Platform, in MCF-7 cells cultured in phenol red-free DMEM + 10% charcoal-stripped fetal bovine serum, Harrill Lab (AID 2283977). The method, boiled down: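 MCF-7 cells in phenol red-free DMEM with 10% charcoal-stripped FBS exposed 12 hours to an eight-point dilution series. Viability assessed by high-content imaging of propidium iodide exclusion; bidirectional fit versus DMSO.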

Assay [12] is described as follows: CCTE_Harrill_HTTr_Viability_PRF_DMEM_24hr: (Pilot) CCTE's 24-hour Cell Viability Assessment for the High-Throughput Transcriptomics (HTTr) Platform, in MCF-7 cells cultured in phenol red-free DMEM + 10% charcoal-stripped fetal bovine serum, Harrill Lab (AID 2283980). The essentials: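 MCF-7 cells in phenol red-free DMEM with 10% charcoal-stripped FBS, eight-point dilution series, 24 h exposure. Membrane integrity by propidium iodide exclusion with high content imaging; bidirectional fit vs DMSO.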

The nature of assay [13]: CCTE_Harrill_HTTr_Apoptosis_DMEM_6hr: (Pilot) CCTE's 6-hour Apoptosis Assessment for the High-Throughput Transcriptomics (HTTr) Platform, in MCF-7 cells cultured in DMEM + 10% fetal bovine serum, Harrill Lab (AID 2283981). The essentials: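 Caspase-3/7 activation read by high content imaging with CellEvent Caspase 3/7 Green in MCF-7 cells (DMEM + 10% FBS), 6 h after dosing; eight-point dilution series. Bidirectional fitting relative to DMSO baseline.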

Assay [14] can be described thus: CCTE_Harrill_HTTr_Apoptosis_DMEM_12hr: (Pilot) CCTE's 12-hour Apoptosis Assessment for the High-Throughput Transcriptomics (HTTr) Platform, in MCF-7 cells cultured in DMEM + 10% fetal bovine serum, Harrill Lab (AID 2283982). The essentials:
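MCF-7 cells in DMEM + 10% FBS, exposed 12 h to an eight-point dilution series; caspase-3/7 activation imaged with CellEvent Green. Bidirectional fit versus DMSO.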

The nature of assay [15]: CCTE_Harrill_HTTr_Apoptosis_DMEM_24hr: (Pilot) CCTE's 24-hour Apoptosis Assessment for the High-Throughput Transcriptomics (HTTr) Platform, in MCF-7 cells cultured in DMEM + 10% fetal bovine serum, Harrill Lab (AID 2283983). The method, boiled down:
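MCF-7 cells in DMEM + 10% FBS, eight-point dilution series, 24 h exposure. Caspase-3/7 activation imaged by high-content imaging with CellEvent Caspase 3/7 Green. Bidirectional curve fitting against DMSO baseline.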

The nature of assay [16]: CCTE_Harrill_HTTr_Apoptosis_PRF_DMEM_6hr: (Pilot) CCTE's 6-hour Apoptosis Assessment for the High-Throughput Transcriptomics (HTTr) Platform, in MCF-7 cells cultured phenol red-free DMEM + 10% charcoal-stripped fetal bovine serum, Harrill Lab (AID 2283984). The essentials:
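MCF-7 cells in phenol red-free DMEM + 10% charcoal-stripped FBS, eight-point dilution series, 6 h exposure. Caspase-3/7 activation imaged by high-content imaging with CellEvent Caspase 3/7 Green; bidirectional fit versus DMSO baseline.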

The nature of assay [17]: CCTE_Harrill_HTTr_Apoptosis_PRF_DMEM_12hr: (Pilot) CCTE's 12-hour Apoptosis Assessment for the High-Throughput Transcriptomics (HTTr) Platform, in MCF-7 cells cultured in phenol red-free DMEM + 10% charcoal-stripped fetal bovine serum, Harrill Lab (AID 2283985). The method, boiled down:
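MCF-7 cells in phenol red-free DMEM with 10% charcoal-stripped FBS, eight-point dilution series, 12 h exposure. Caspase-3/7 activation imaged by high content imaging with CellEvent Green reagent; bidirectional fit vs DMSO.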

Assay [18] is described as follows: CCTE_Harrill_HTTr_Apoptosis_PRF_DMEM_24hr: (Pilot) CCTE's 24-hour Apoptosis Assessment for the High-Throughput Transcriptomics (HTTr) Platform, in MCF-7 cells cultured in phenol red-free DMEM + 10% charcoal-stripped fetal bovine serum, Harrill Lab (AID 2283986). The method, boiled down:
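MCF-7 cells in phenol red-free DMEM with 10% charcoal-stripped FBS, exposed 24 h across an eight-point dilution series. Caspase-3/7 activation imaged with CellEvent Green by high content imaging; bidirectional fitting against DMSO.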

Sequence of Nucleoli Translocation, AR (gene 367) (P10275 whole entry, looked up): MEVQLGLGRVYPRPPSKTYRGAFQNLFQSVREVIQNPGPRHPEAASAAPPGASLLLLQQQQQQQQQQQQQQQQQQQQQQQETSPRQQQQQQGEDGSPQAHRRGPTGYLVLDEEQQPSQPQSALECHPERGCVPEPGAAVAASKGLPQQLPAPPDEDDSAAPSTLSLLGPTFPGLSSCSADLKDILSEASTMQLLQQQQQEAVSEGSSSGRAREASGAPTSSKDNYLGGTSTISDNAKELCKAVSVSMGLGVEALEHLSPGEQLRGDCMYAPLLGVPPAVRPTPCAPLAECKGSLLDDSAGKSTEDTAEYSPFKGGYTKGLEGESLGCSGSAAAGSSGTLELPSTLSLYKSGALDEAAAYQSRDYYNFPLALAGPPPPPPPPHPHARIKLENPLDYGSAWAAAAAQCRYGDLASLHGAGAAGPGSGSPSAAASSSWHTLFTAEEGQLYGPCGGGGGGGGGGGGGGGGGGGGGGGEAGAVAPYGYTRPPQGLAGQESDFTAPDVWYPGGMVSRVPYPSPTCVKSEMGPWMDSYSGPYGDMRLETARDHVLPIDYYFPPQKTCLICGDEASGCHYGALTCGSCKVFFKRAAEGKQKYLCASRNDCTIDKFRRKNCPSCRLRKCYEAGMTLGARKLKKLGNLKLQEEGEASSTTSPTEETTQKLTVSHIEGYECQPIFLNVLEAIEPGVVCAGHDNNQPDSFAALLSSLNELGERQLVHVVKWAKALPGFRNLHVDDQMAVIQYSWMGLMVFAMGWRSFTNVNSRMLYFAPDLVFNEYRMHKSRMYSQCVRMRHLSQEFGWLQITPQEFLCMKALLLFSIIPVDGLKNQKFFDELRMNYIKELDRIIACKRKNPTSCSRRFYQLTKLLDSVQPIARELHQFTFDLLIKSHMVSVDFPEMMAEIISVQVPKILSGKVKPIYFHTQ
Sequence of Ratio of Nucleoli Translocation and Cytoplasm, AR (gene 367) (P10275 whole entry, looked up): as above

`CCN(CC)C(=O)C(C)Oc1cccc2ccccc12` (stereo not drawn): the outcome in assay [1] and in assay [4] was inactive. In addition, the AC50 in assay [2] is 32.7 µM (active); in assay [3] it was 50 µM (active).
Consider `CCNP(=S)(OC)O/C(C)=C/C(=O)OC(C)C` (stereo not drawn), for which the AC50 in assay [1] was 37.9 µM (active); in [2], 18.1 µM (active). Besides, the call in assay [5], in assay [3] and in [4] was inactive.
For `CCCCC(O)(Cn1cncn1)c1ccc(Cl)cc1Cl` (stereo not drawn), the AC50 in [6] was 78.4 µM (active); in assay [8] it was 77.3 µM (active); in assay [1], 41 µM (active); in assay [2], 60.5 µM (active); in assay [3] it was 10.1 µM (active). The outcome in assay [7], in assay [5], in assay [9], in assay [10] and in assay [4] was inactive.
As to `CCCCC(C#N)(Cn1cncn1)c1ccc(Cl)cc1` (stereo not drawn), the compound was called inactive in assay [1], in [2], in assay [5] and in assay [4].
As for `CC1(C)C(C=C(Cl)Cl)C1C(=O)OC(C#N)c1cccc(Oc2ccccc2)c1` (stereo not drawn), the result in assay [11], in assay [12], in assay [13], in assay [14], in assay [15] and in assay [16] was inactive. For the same compound, the outcome in assay [17], in assay [18], in assay [1], in assay [2], in assay [5] and in assay [3] was inactive. The compound was classed as inactive in assay [9], in [10] and in [4].
Regarding `COc1ccc(-c2ccccc2)cc1NNC(=O)OC(C)C`, the outcome in [6], in assay [7], in assay [8], in [1], in assay [2] and in assay [5] was inactive. Moreover, the outcome in assay [4] was inactive.
Consider `CCSC(=O)N1CCCCCC1`, for which the compound was called inactive in assay [1], in assay [2], in [5] and in assay [4].
For `CC(C)N1C(=O)N(c2ccccc2)CSC1=NC(C)(C)C`, the result in [6], in [7], in assay [8], in assay [1], in assay [2] and in [5] was inactive. Also, in [4], the result was inactive. For the same compound, the AC50 is 5.21 µM (active) in assay [9] and 5.27 µM (active) in [10].
